{"source": "PubChem BioAssay AID720697", "about": "(Broad Institute, 2013)", "note": "Potency and affinity values are given separately. Inconclusive results are not listed. A call without a number means that no potency is given here. A number with no mark means an inactive call. Activity calls are given as the source filed them.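 How the source made its calls: active means signal loss with fitted half-maximal concentration at or below twice the top valid tested dose in every test run; inconclusive means runs disagree, flat 30 to 70% signal loss, or poor fit; inactive means all runs flat, opposite direction, or potency beyond limit.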"}
{"assay": "HEK293T cytotoxicity, dose response, cytotoxicity control for miR-122 modulator project, cell-based, inhibitor set, cherry-pick, set 2 (AID 720697)", "conditions": "HEK293T viability, CellTiter-Glo luminescence, 48 h; series mostly up to 26 µM"}
{"smiles": "Cc1noc(C)c1NC(=O)Nc1ccc2c(c1)C(=O)N(C)[C@@H]1CC[C@H](CC(=O)N[C@H]3CCN(Cc4ccccc4)C3)O[C@H]1CO2", "outcome": "inactive"}
{"smiles": "COc1cccc(CNC(=O)C[C@@H]2CC[C@H]3[C@H](COc4ccc(NC(C)=O)cc4C(=O)N3C)O2)c1", "outcome": "inactive"}
{"smiles": "COc1ccc2[nH]c(C(=O)O)c(NS(=O)(=O)c3ccc(Cl)s3)c2c1", "outcome": "inactive"}
{"smiles": "CN1C(=O)c2cc(NC(=O)c3cccc(F)c3)ccc2OC[C@H]2O[C@H](CC(=O)NC3CCC3)CC[C@H]21", "outcome": "inactive"}
{"smiles": "CO[C@@H]1CN(C)C(=O)c2ccc(NS(C)(=O)=O)cc2OC[C@H](C)N(C(=O)CN(C)C)C[C@@H]1C", "outcome": "inactive"}
{"smiles": "CCC(=O)N1[C@H](CN(C(C)C)S(C)(=O)=O)[C@@H](c2ccccc2)[C@@H]1CO", "outcome": "inactive"}
{"smiles": "C[C@@H]1CN([C@H](C)CO)S(=O)(=O)c2ccc(C#Cc3ccccc3F)cc2O[C@@H]1CN(C)C(=O)Cc1ccncc1", "outcome": "inactive"}
{"smiles": "COc1cc(-c2nnc(-c3ccco3)o2)ccc1OCc1ccccc1", "outcome": "inactive"}
{"smiles": "CN1C(=O)c2cc(NC(=O)c3cccs3)ccc2OC[C@@H]2O[C@@H](CC(=O)N3CCOCC3)CC[C@H]21", "outcome": "inactive"}
{"smiles": "CN1C(=O)c2cc(NC(=O)c3cccc(F)c3)ccc2OC[C@H]2O[C@H](CC(=O)N3CCc4ccccc4C3)CC[C@H]21", "outcome": "inactive"}
{"smiles": "C=CCc1ccccc1OCC(O)CN1CCN(CCN2C(=O)c3cccc4cccc(c34)C2=O)CC1", "note": "(centres undefined)", "outcome": "inactive"}
{"smiles": "COc1ccc(-c2cc(-c3nc4ccccn4c3NCc3ccccc3)ccc2OC)cc1", "outcome": "inactive"}
{"smiles": "CCCC(NS(=O)(=O)c1ccc(Br)cc1)C(=O)O", "note": "(centres undefined)", "outcome": "inactive"}
{"smiles": "COc1cc(C(=O)Nc2ccc(S(=O)(=O)N3CCCCC3C)cc2)cc(OC)c1OC", "note": "(centres undefined)", "outcome": "inactive"}
{"smiles": "Cc1cc(C(C)(C)C)cc(S(=O)(=O)NCCc2ccncc2)c1C", "outcome": "inactive"}
{"smiles": "C[C@@H]1CN([C@H](C)CO)S(=O)(=O)c2ccc(C3=CCCC3)cc2O[C@@H]1CN(C)C(=O)Cc1ccncc1", "outcome": "inactive"}
{"smiles": "O=CN1CCN(C(=O)c2ccccc2F)CC1", "outcome": "inactive"}
{"smiles": "CCCCNC(=O)Nc1nnc(-c2ccc(OCC)cc2)o1", "outcome": "inactive"}
{"smiles": "Fc1ccccc1-c1nc(-c2ccncc2)no1", "activity change, negative = cytotoxicity": "-1.62% [at 6 µM]"}
{"smiles": "C[C@H]1CN([C@@H](C)CO)S(=O)(=O)c2ccc(C3=CCCC3)cc2O[C@H]1CN(C)Cc1cccnc1", "outcome": "inactive"}
{"smiles": "Cc1ccc(-c2cnc3c(c2)C(=O)N([C@H](C)CO)C[C@@H](C)[C@H](CN(C)CC2CCCCC2)O3)cc1", "outcome": "inactive"}
{"smiles": "COc1ccccc1CNc1nc(Nc2ccccc2Cl)c2sccc2n1", "outcome": "inactive"}
{"smiles": "O=C(Nc1ccccc1N1CCN(C(=O)c2ccc(Cl)cc2)CC1)c1cccnc1", "outcome": "inactive"}
{"smiles": "COCC(=O)Nc1ccc2c(c1)C(=O)N(C)[C@H]1CC[C@@H](CC(=O)NCCCN(C)C)O[C@@H]1CO2", "outcome": "inactive"}
{"smiles": "CCC(=O)N1[C@H](CN(C(C)C)S(C)(=O)=O)[C@H](c2ccccc2)[C@@H]1CO", "outcome": "inactive"}
{"smiles": "CC(=O)N1[C@H](CN(C)S(=O)(=O)c2ccccc2)[C@H](c2ccccc2)[C@@H]1CO", "outcome": "inactive"}
{"smiles": "CC1(C)CC(=O)c2cnc(NC(=O)c3ccco3)nc2C1", "outcome": "inactive"}
{"smiles": "CC(=O)Nc1ccc2c(c1)C(=O)N(C)[C@@H]1CC[C@H](CC(=O)NCCCN3CCOCC3)O[C@@H]1CO2", "outcome": "inactive"}
{"smiles": "CC(C)NC(=O)Nc1ccc2c(c1)C(=O)N(C)[C@@H]1CC[C@H](CC(=O)NCC(F)(F)F)O[C@H]1CO2", "outcome": "inactive"}
{"smiles": "CCN(C[C@H]1[C@H](c2ccccc2)[C@H](CO)N1C(=O)COC)S(C)(=O)=O", "outcome": "inactive"}
{"smiles": "CC(=O)N1[C@H](CN(C(=O)c2ccc(F)cc2)C(C)C)[C@@H](c2ccccc2)[C@@H]1CO", "outcome": "inactive"}
{"smiles": "CCCNC(=O)C[C@H]1CC[C@@H]2[C@H](COc3ccc(NC(=O)c4cccs4)cc3C(=O)N2C)O1", "outcome": "inactive"}
{"smiles": "CCC(=O)N(C)C[C@H]1Oc2cc(C#CC3CCCCC3)ccc2S(=O)(=O)N([C@@H](C)CO)C[C@H]1C", "outcome": "inactive"}
{"smiles": "CCC(=O)N(C)C[C@@H]1[C@H](c2ccc(-c3ccccc3F)cc2)[C@H](CO)N1C(C)=O", "outcome": "inactive"}
{"smiles": "Cc1cccc(NC(=O)C[C@H]2CC[C@H]3[C@@H](COc4ccc(NC(=O)NC(C)C)cc4C(=O)N3C)O2)c1", "outcome": "inactive"}
{"smiles": "CCC(=O)NC[C@H]1[C@H](c2ccc(C3=CCCC3)cc2)[C@H](CO)N1C(C)=O", "outcome": "inactive"}
{"smiles": "Cc1nn(C)cc1NC(=O)C[C@@H]1CC[C@H]2[C@@H](COc3ccc(NC(=O)Nc4cccc(Cl)c4)cc3C(=O)N2C)O1", "outcome": "inactive"}
{"smiles": "COC(=O)C[C@H]1CC[C@H]2[C@H](COc3ccc(NS(=O)(=O)c4ccc(F)cc4)cc3C(=O)N2C)O1", "outcome": "inactive"}
{"smiles": "CCN(C[C@@H]1[C@@H](c2ccccc2)[C@H](CO)N1C(C)=O)C(=O)NC(C)C", "outcome": "inactive"}
